Screening results as filed in PubChem BioAssay.
Only some compounds are listed: those with a hit (about 21% of all), similar ones and a draw of the others.
Cycloheximide cs: counter-screen hit for Shiga toxin inhibitors, cycloheximide; cell reporter, cycloheximide protein synthesis inhibition counterscreen; max response, %; actives 12% (n = 300,000); AID 2314; in the data active = max response mostly above about 13%, no sharp cut-off; inactive = mostly below about 14%; also: read at 38.3 µM for the half of the compounds with a filed dose; 0% is about no effect
Pf growth 48h: P. falciparum growth inhibition at 48 hours (one generation) | Potency, µM (top dose mostly 28.7 µM), inactives show top-dose activity change, negative = inhibition, hits mostly inhibitors | P. falciparum luciferase growth in erythrocytes, 48 h | actives 5.9% (n = 310,000) | AID 504832; also: potency is read from the fitted curve at half-maximal effect; % is scaled to controls: 0 for no effect and ±100 for the full control effect
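A one-generation exposure of luciferase-tagged malaria parasites in RPMI 1640/Albumax erythrocyte culture, 37 C and 5% CO2. Inhibition is inferred from decreased luminescence after adding detection reagent.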
Shiga toxin inh: Shiga toxin inhibition; Vero cells, Shiga toxin protein synthesis inhibition reporter; inhibition, % at 38.7 µM; actives 9.2% (n = 290,000); in the data active = inhibition mostly above about 28%, no sharp cut-off; inactive = mostly below about 43%; also: 0% is about no effect
HCV inhibitor: HCV inhibition. Huh7.5.1 HCVcc-Cre infection, luciferase reporter, 44 h. Potency, µM (series often up to 41.8 µM), for inactives: at the top dose activity change, negative = inhibition, usual class: inhibitors. actives 3.4% (n = 340,000). AID 651820; also: potency is read from the fitted curve at half-maximal effect; % is scaled to controls: 0 for no effect and ±100 for the full control effect
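Cells (1,000/well) were plated 4 h before compound, then infected with HCVcc-Cre virus (~0.5 moi). After 44 h further culture, infection was read as luciferase luminescence following a 15 min substrate incubation at room temperature.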
Pf growth 96h: inhibits malaria parasite growth, 96 h | P. falciparum luciferase reporter growth, 96 h | Potency, µM (top dose mostly 28.7 µM), without a hit: top-dose activity change, negative = inhibition, actives largely listed as inhibitors | actives 6.9% (n = 320,000) | AID 504834; also: potency is read from the fitted curve at half-maximal effect; % is scaled to controls: 0 for no effect and ±100 for the full control effect
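Compounds incubated with erythrocytes infected by luciferase-expressing P. falciparum (2% hematocrit, 0.05% parasitemia final) for 96 hours, 37 C in 5% CO2. Growth inhibition scored as decreased luciferase luminescence.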
AMA1-RON2 inh: disrupts binding of P. falciparum AMA1 to RON2; AlphaScreen AMA1-biotinylated RON2 peptide binding; Potency, µM (series often up to 58.2 µM), for the others: top-dose activity change, negative = inhibition, actives largely listed as inhibitors; actives 0.2% (n = 360,000);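 also: potency is read from the fitted curve at half-maximal effect; 0% = vehicle wells and -100% = peptide control; nearly all actives have a fitted effect of over 45% in size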
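AMA1 (3D7) with his tag at 25 nM final met compounds first, then biotinylated RON2 peptide at 25 nM; detection used donor plus acceptor beads, 10 µg/mL apiece, read by AlphaScreen after 30 min at room temperature.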
An asterisk follows results filed as active; ? = inconclusive; / = no result given; [ ] = another dose, or the depositor's remark. Unless noted, calls follow the shape of the dose curve; as a rule, active = well fitted curve in the direction sought with a large enough effect; inconclusive = small, poorly fitted or top-dose-only effect, or another doubt; inactive = no such curve, though single readings can be large; an effect the other way counts as inactive or inconclusive.

SMILES	Cycloheximide cs	Pf growth 48h	Shiga toxin inh	HCV inhibitor	Pf growth 96h	AMA1-RON2 inh
COc1ccc(Nc2nc(Nc3ccc(OC)cc3OC)nc(N3CCN(C)CC3)n2)c(OC)c1	0	?	-11	1µM*	0%	?
COc1ccc(C=C2C(=O)c3ccccc3C2=O)cc1O	38*	2%	115*	4%	12µM*	-22%
CN(C)c1cccc(C(=O)OCCNC(=O)c2cccc(S(=O)(=O)N3CCOCC3)c2)c1	4	?	-5	10µM*	?	-8%
Clc1ccccc1Cn1nnc(-c2cccs2)n1	29*	114%	61*	-2%	0%	45%
O=C(O)C1CC=CCC1C(=O)Nc1cccnc1 (configuration not stated)	-2	9.3µM*	3	4%	86%	-7%
COc1cccc(Cl)c1NC(=O)N1CCN(c2ccnc3cc(Cl)ccc23)CC1	-3	?	-4	?	?	-11%
Cn1c(SCc2ccccc2F)nnc1-c1cnccn1	75*	123%	111*	-13%	?	18%
COc1ccc([C@@H]2CC=C(C(=O)O)[C@H](c3ccc(C)cc3)N2S(=O)(=O)c2ccc(C)cc2)cc1OC	/	/	/	4%	/	-3%
Cc1cc(=O)[nH]c(SCc2nc3ccccc3s2)n1	16*	-1%	14	5%	8%	-15%
C=C1CC(COc2ccc3c(C)c(Cl)c(=O)oc3c2)(c2ccccc2)OC1=O (configuration not stated)	/	/	/	?	/	-4%
S=c1[nH]nc(-c2ccn[nH]2)n1-c1ccccc1Cl	28*	7%	72*	-5%	-2%	55%
CCc1ccc(C2=CSC3=NCCN23)cc1	1	-5%	-4	6%	1%	11%
Cc1c(C)n2c(SCC(=O)N3CCN(c4ccccc4)CC3)nnc2[nH]c1=O	/	3.3µM*	/	46%	?	19%
O=C(COc1ccccc1C(=O)NCc1ccccc1)Nc1ccccc1	/	?	/	?	-27%	0%
O=C(Nc1ccc(NC(=O)C2CC2)nc1)c1ccccn1	18*	96%	62*	10%	48%	73%
COC(=O)c1ccc([N+](=O)[O-])cc1N1C(=O)C2C3CCC(C3)C2C1=O (configuration not stated)	2	6%	-10	18%	87%[5.75 µM]	-4%
CC(C)(C)C(=O)NC(=S)N1CCCC1	-2	10%	-8	3%	-20%	21%
Cc1ccc(-n2ncc3c(=O)n(CC(=O)N(C)C)cnc32)cc1C	14*	-3%	29	3%	?	2%
CCOC(=O)C1=CN(Cc2cccc(F)c2)S(=O)(=O)N(CC)C1c1cccc(OC)c1 (configuration not stated)	/	/	/	5%	/	2%
Cc1csc2ncnc(NCCc3ccccn3)c12	5	18%	-19	7.1µM*	12%	-7%
N#C/C(C(=O)NCCc1ccccc1)=C1/N=C(NC(=O)c2cccs2)c2ccccc21	9	6%	9	-10%	-34%	6%
CCN(CC(=O)Nc1ccc(OC)cc1)C(=O)CSCC(=O)Nc1cc(C)on1	/	-3%	/	16%	-1%	42%[11.6 µM]
COc1ccc(CCNC(=O)CN(c2ccccc2OC)S(=O)(=O)c2ccc(C)cc2)cc1	-2	4.1µM*	-4	?	100%	-5%
Cc1ccc(-c2nnc3n2N=C(c2ccccc2Br)CS3)cc1	1	12µM*	-14	?	-1%	-2%
O=C(/C=C/c1ccc(S(=O)(=O)NCc2ccco2)cc1)NCc1cccc(Cl)c1	29*	-11%	46*	?	?	-8%
SMILES	Cycloheximide cs	Pf growth 48h	Shiga toxin inh	HCV inhibitor	Pf growth 96h	AMA1-RON2 inh
COC(=O)c1ccc(NC(=O)CN2C(=O)CC(C)S(=O)(=O)c3ccccc32)cc1 (configuration not stated)	-3	27%	-2	11%	?	-8%
C/C(=C\c1csc(C)n1)[C@@H]1C[C@@H]2O[C@]2(C)CCC[C@H](C)[C@H](O)[C@@H](C)C(=O)C(C)(C)[C@@H](O)CC(=O)O1	/	0.0013µM*	/	/	?	/
O=C(CSc1nc2ccc(S(=O)(=O)N3CCOCC3)cc2[nH]1)N1CCOCC1	-1	/	-24	27%	1.9µM*	-12%
CCN(CC)c1ccc(C2Nc3cccc4cccc(c34)N2)c(O)c1	27*	3.7µM*	51*	11µM*	-21%	-5%
O=C(/C=C/c1ccccc1)N(Cc1ccc(Cl)cc1)C1CCS(=O)(=O)C1 (configuration not stated)	0	?	2	-1%	?	6%
O=[N+]([O-])c1ccc(Cl)c(S(=O)(=O)N2CCCCCC2)c1	-1	-19%	-2	12%	10µM*	-6%
Cc1cc2c(s1)c1cnn(Cc3ccc(F)c(F)c3F)c(=O)c1n2C	10	/	20	/	/	/
CC1CCN(C(=O)COC(=O)c2ccccc2NC(=O)c2ccco2)CC1	44*	44%[5.75 µM]	101*	?	-11%	39%
CCOC(=O)Cc1c(C)nc2cc(-c3ccc(C)cc3)[nH]n2c1=O	15*	38%	38	12%	65%	-2%
CCOC(=O)N1CCC(N2Cc3cccc(C(=O)Nc4ccc(F)cc4)c3C2=O)CC1	7	3.3µM*	13	?	-13%	-2%
CCOC(=O)c1c(C)oc2c1c(C=NCC1CCCO1)c(O)c1ccccc12 (configuration not stated)	-3	?	-11	-8%	-6%	54%
O=C(Nc1ccccn1)c1ccc2ccccc2c1O	40*	71%	66*	-4%	-14%	88%
Cc1cc(NC(=O)c2ccc(NC(=O)c3cccs3)cc2)no1	11	6%	15	-50%	102%	-21%
COc1ccc(NC(=O)c2ccc3[nH]c(=O)c(=O)[nH]c3c2)c(OC)c1	3	18%	-9	-16%	10%	-8%
COc1ccccc1CCNC(=O)c1ccccc1SCC(=O)N1CCCC1	/	?	/	16%	?	16%
CN1CCc2c(sc3nc(NN)n(-c4ccc(Cl)cc4)c(=O)c23)C1	7	/	29*	?	?	59%
CCCCOC(=O)c1ccc(NC(=O)c2ocnc2C)cc1	1	32%	11	-21%	74%	-8%
c1ccc(CN2CC[C@@H](Nc3nccn4ccnc34)C2)cc1	/	/	/	/	/	66%
COCCNc1c(-c2cc3ccc(C)c(C)c3[nH]c2=O)nc2ccccn12	42*	65%	63*	-18%	-15%	-17%
COc1cc(C(c2c(C)[nH][nH]c2=O)c2c(C)[nH][nH]c2=O)cc(Br)c1OC	-2	23%	-8	14%	7.4µM*	31%
COCCn1c(SCC(=O)Nc2ccccc2)nnc1-c1ccoc1C	-5	48%	2	15%	3%	-2%
CC1(C)CC(=O)C=C(c2ccc(F)cc2OCc2ccccc2)C1	/	?	/	20µM*	?	8%
N#C/C(=C\c1ccc(F)cc1)C(=O)Nc1ccccn1	-2	21%	-7	10%	11%	2%
